Screening results deposited in PubChem BioAssay by Sanford-Burnham Center for Chemical Genomics.
tim10-1 inh = tim10-1 yeast growth inhibition | S. cerevisiae tim10-1 ts strain growth, BacTiter-Glo, 24 h | inhibition, % at 20 µM | 2.2% of 330,000 active | AID 463190;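 active means inhibition of at least 40%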;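 further: mutant grown at 25 °C; 0% = DMSO wells with yeast and 100% = wells holding no yeast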
MPTP inh = blocks calcium-induced mitochondrial swelling; isolated mouse mitochondria, Ca2+ swelling absorbance, 30 min; 1.4% of 360,000 active; AID 602449; inhibition, % at 10 µM;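 active means inhibition of 50% or more, scaled per plate between neutral and stimulator controls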;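 further: 0% = DMSO wells given calcium and 100% = 1 mM EGTA wells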
TIM10 inh = TIM10 yeast growth inhibition; S. cerevisiae TIM10 strain growth, BacTiter-Glo luminescence, 24 h; inhibition, % at 10 µM; 1.4% of 330,000 active;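 active means inhibition of 40% or more at the single tested concentration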;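 further: wild-type TIM10 isogenic control strain grown at permissive 25 °C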
tim23-1 inh = growth inhibitors of tim23-1 mutant yeast; S. cerevisiae tim23-1 growth, BacTiter-Glo luminescence, 24 h; inhibition, % at 20 µM; 1.3% of 330,000 active; AID 463212;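 active means growth inhibition of the mutant yeast at or above 50%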;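 further: temperature-sensitive mutant grown at 25 °C; plate controls were DMSO-treated mutant yeast for no effect and medium wells lacking yeast for full effect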
Mdm2 MdmX PPI = inhibitors of human Mdm2/MdmX interaction; O15151+Q00987; SaOS-2 split-luciferase Mdm2/MdmX complementation, luminescence; inhibition, % at 8 µM; 3% of 330,000 active; AID 485346;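 active means inhibition of at least 50% at 8 µM in the primary screen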
Target sequence (O15151 whole entry, looked up): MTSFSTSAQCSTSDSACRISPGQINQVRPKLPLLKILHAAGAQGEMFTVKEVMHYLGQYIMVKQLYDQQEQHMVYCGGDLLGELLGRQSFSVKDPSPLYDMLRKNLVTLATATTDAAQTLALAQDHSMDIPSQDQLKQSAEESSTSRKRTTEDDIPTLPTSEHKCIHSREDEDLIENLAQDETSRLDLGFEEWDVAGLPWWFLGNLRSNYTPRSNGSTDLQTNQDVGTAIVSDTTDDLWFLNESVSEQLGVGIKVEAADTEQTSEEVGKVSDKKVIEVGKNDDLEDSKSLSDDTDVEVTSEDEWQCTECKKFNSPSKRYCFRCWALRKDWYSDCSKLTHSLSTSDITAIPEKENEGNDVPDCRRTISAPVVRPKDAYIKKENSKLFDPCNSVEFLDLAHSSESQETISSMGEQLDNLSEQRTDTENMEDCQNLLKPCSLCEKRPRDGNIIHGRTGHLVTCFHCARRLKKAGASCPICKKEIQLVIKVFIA
Target sequence (Q00987 whole entry, looked up): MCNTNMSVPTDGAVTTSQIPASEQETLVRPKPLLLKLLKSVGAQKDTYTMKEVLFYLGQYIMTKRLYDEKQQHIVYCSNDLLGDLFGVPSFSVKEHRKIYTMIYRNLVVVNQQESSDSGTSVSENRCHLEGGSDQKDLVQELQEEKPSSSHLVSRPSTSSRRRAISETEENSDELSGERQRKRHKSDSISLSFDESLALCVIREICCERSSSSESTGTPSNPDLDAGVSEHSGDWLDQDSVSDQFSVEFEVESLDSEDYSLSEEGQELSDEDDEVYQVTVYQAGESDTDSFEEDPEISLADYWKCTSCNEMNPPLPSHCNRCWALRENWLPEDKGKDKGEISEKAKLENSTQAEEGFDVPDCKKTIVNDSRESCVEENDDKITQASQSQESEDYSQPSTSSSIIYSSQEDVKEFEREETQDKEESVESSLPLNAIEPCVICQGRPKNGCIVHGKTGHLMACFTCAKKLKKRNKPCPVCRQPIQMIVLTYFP
tim23-1 confirm = tim23-1 yeast growth inhibition, confirmed | shares compounds with tim23-1 inh | S. cerevisiae tim23-1 growth, BacTiter-Glo luminescence, 24 h | inhibition, % at 20 µM | 83% of 4,400 active | AID 463218;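 active means inhibition above about 39% in either of two replicate wells at 20 µM, limit read from the data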;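 further: temperature-sensitive tim23-1 mutant grown at 25 °C; 0% = DMSO wells with yeast and 100% = medium wells without yeast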
Mdm2-MdmX conf = confirmation of human Mdm2/MdmX interaction inhibitors | inhibition, % at 8 µM | shares compounds with Mdm2 MdmX PPI | 55% of 10,000 active | Mdm2-MdmX binding, luminescent assay; in the data active means inhibition above about 40%
Full FLuc ctr = inhibits full-length luciferase, flagging false Mdm2/MdmX hits; shares compounds with Mdm2 MdmX PPI; SaOS-2 full-length luciferase counterscreen, luminescence; inhibition, % at 8 µM; 77% of 6,200 active;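 active means mean inhibition at 8 µM reaching about 37%, which flags the compound as non-specific, limit read from the data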;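 further: p53-null SaOS-2 cells with luciferase driven by a doxycycline-inducible promoter; compound on cells about two nights before reading with doxycycline added after day one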
MPTP counter = mitochondrial membrane potential, counter-screen. shares compounds with MPTP inh. AID 624504. isolated mitochondria, Rhodamine 123 fluorescence. 78% of 5,000 active. inhibition, % at 10 µM; in the data active means inhibition above about 22%;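 further: 0% = DMSO vehicle and 100% = positive control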
The depositor's hits bear a star; nt = not tested or not shown. The list is not random: actives were taken first. Their share in the collection is about 6.3%.

SMILES	tim10-1 inh	MPTP inh	TIM10 inh	tim23-1 inh	Mdm2 MdmX PPI	tim23-1 confirm	MPTP counter	others
C[C@@]12C(=O)N(c3ccccc3)C(=O)N1[C@@H]1c3ccccc3OC[C@@H]1[C@H]2c1ccccc1	13	1	11	43	29	nt	nt
Cc1ccsc1C(=O)N1CCC1(C)C(=O)Nc1ccc2c(c1)OCCO2 (centres undefined)	nt	0	nt	nt	nt	nt	nt
CC1=NN(c2ccc(Cl)cc2)C(=O)C1C(c1ccccc1O)c1c(C)[nH]n(-c2ccc(Cl)cc2)c1=O (centres undefined)	39	88*	31	57*	31	49*	24*
CC(C(=O)N1CCCC1)N(c1ccc(Cl)cc1)S(C)(=O)=O (centres undefined)	nt	0	nt	nt	nt	nt	nt
CCc1ccc(/C(C)=N/NC(=O)c2ccc(-n3cnnn3)cc2)cc1	-2	0	5	-2	7	nt	nt
Cc1ccc(NC(=O)NNC(=O)COc2ccc([N+](=O)[O-])cc2)cc1C	-3	1	-16	-2	-1	nt	nt
COc1ccc(N=C2SCC(c3ccc([N+](=O)[O-])cc3)=NN2CCO)cc1	8	8	11	31	-18	nt	nt
O=C(/C=C/c1ccccc1)NC(NC(=S)Nc1cccc(Cl)c1)C(Cl)(Cl)Cl (centres undefined)	2	93*	5	-8	98*	nt	84*	Mdm2-MdmX conf=68*;Full FLuc ctr=26
CCC(c1nnnn1-c1ccc2c(c1)OCCO2)N1CCN(c2ccccc2OC)CC1 (centres undefined)	nt	0	nt	nt	nt	nt	nt
O=[N+]([O-])c1ccc2c(c1N1CCCCC1)=NC1(CCCCC1)[N+]=2[O-]	35	58*	27	54*	3	42*	36*
COc1ccc(-c2cccc([C@H]3[C@@H]4C=CC[C@@H](C)[C@@H]4C(=O)N3Cc3ccccc3)c2)cc1	11	1	-4	28	18	nt	nt
Nc1nonc1-c1nc2ccccc2n1CC(=O)NC1CCCC1	13	-2	-3	3	-4	nt	nt
OC[C@@H]1CN(Cc2ccc(Cl)cc2)C[C@H](n2cnc3c(NC4CCC4)ncnc32)O1	nt	0	nt	nt	nt	nt	nt
Cc1nc(SCc2nc3cc(Cl)c(F)cc3[nH]2)c2oc3ccccc3c2n1	33	63*	35	56*	92*	50*	80*	Mdm2-MdmX conf=42*;Full FLuc ctr=32
Cc1nn(-c2ccccc2)c2c1C(c1cccs1)C(C#N)=C(N)O2 (centres undefined)	24	75*	32	61*	-2	60*	7
N#C/C(=C\c1ccc(Sc2nc3ccccc3[nH]2)o1)c1ccccc1	33	93*	35	51*	22	41*	84*
CS(=O)(=O)c1ccc2nc(NC(=O)Cc3ccccc3)sc2c1	14	0	-3	3	-27	nt	nt
CC(C)(C)C(=O)NC(=S)NNC(=O)c1ccncc1	15	1	6	-15	11	nt	nt
CC1(C)CC(NC(=O)c2ccc(Cl)c(S(=O)(=O)N(Cc3ccccc3)c3ccccc3)c2)CC(C)(C)N1	8	97*	15	16	99*	nt	-20	Mdm2-MdmX conf=93*;Full FLuc ctr=48*
CCN1C(=O)/C(=C/c2nc3ccccc3c(=O)n2-c2ccc(C)cc2)c2ccccc21	40	-1	10	52*	83*	41*	nt	Mdm2-MdmX conf=62*;Full FLuc ctr=86*
CC(C)C(=O)N1CCCCCCN1C(=O)C(C)C	nt	1	nt	nt	nt	nt	nt
Oc1ccccc1/C=N/NC(=S)NC1CC2CC1C1C=CCC21 (centres undefined)	31	59*	25	74*	36	49*	54*
CCC(C)n1c(=O)c(C(=O)Nc2ccccc2S(N)(=O)=O)c(O)c2ccccc21 (centres undefined)	33	-7	38	54*	57*	35	nt	Mdm2-MdmX conf=56*;Full FLuc ctr=31
COc1ccc(Cl)cc1CNC[C@H]1O[C@@H](n2cnc3c(=O)[nH]c(N)nc32)[C@H](O)[C@@H]1O	nt	-1	nt	nt	nt	nt	nt
CNC(=S)N/N=C/c1cc(Br)cc(Br)c1O	25	88*	35	58*	11	54*	60*
SMILES	tim10-1 inh	MPTP inh	TIM10 inh	tim23-1 inh	Mdm2 MdmX PPI	tim23-1 confirm	MPTP counter	others
CCCCn1c(/C=N/Nc2nc3ccccc3[nH]2)nc2ccccc21	38	100*	-10	55*	47	56*	84*
O=C(N/N=C/c1cc(Br)ccc1OC(=O)c1ccc(Br)cc1)c1ccncc1	-15	-1	20	30	43	nt	nt
FC(F)(F)c1cc(CCN2CCNC[C@@H]2CC2CCCCC2)cc(C(F)(F)F)c1	-10	-1	11	65*	100*	48*	nt	Mdm2-MdmX conf=19
Cn1c(/N=C(\N)c2ccccc2)nc2ccccc21	nt	2	nt	nt	nt	nt	nt
CC(C)(C)c1ccc(C(=O)NCCCN2CCN(CCCNC(=O)c3ccc(C(C)(C)C)cc3)CC2)cc1	11	87*	8	5	95*	nt	86*	Mdm2-MdmX conf=95*;Full FLuc ctr=57*
CCC(=O)Oc1oc(-c2ccccc2)nc1C=Nc1ccc(C)cc1	19	2	32	46	16	nt	nt
O=S(=O)(c1ccc2c(c1)C(O)c1ccccc1CC2)C(F)(F)F (centres undefined)	34	90*	24	63*	4	45*	92*
O=C(NN1C(=O)c2cc(Br)ccc2NC1c1cc(Br)cc(Br)c1O)c1ccncc1 (centres undefined)	32	88*	33	68*	4	74*	52*
Cc1nc(SCc2nc3ccc(C(F)(F)F)cc3[nH]2)c2oc3ccccc3c2n1	33	50*	7	57*	49	49*	89*
O=C(NCc1ccccc1Cl)c1ccc2sc([C@@H]3O[C@H](CO)[C@H](O)[C@H](O)[C@H]3O)nc2c1	nt	1	nt	nt	nt	nt	nt
COc1cc(/C=C(\C#N)c2nc3ccccc3[nH]2)ccc1Oc1ccc([N+](=O)[O-])cn1	11	78*	29	58*	17	36	55*
Cn1nc(C(=O)Nc2cccc(S(=O)(=O)N3CCCCC3)c2)c2ccccc2c1=O	11	0	-3	15	63*	nt	nt	Mdm2-MdmX conf=53*;Full FLuc ctr=83*
COc1ccc(C2CC(c3ccccc3)=NN2c2ccc(N)cc2)cc1 (centres undefined)	28	73*	27	51*	28	41*	71*
COc1ccccc1C(=O)Nc1nnc([C@H]2C[C@H](O)[C@@H](CO)O2)s1	nt	0	nt	nt	nt	nt	nt
O=C(Nc1cccc(Cl)c1)c1csc([C@H]2C[C@H](O)[C@@H](CO)O2)n1	nt	-1	nt	nt	nt	nt	nt
CN(C)S(=O)(=O)c1cccc(NC(=S)N/N=C/c2cc(Br)ccc2O)c1	19	100*	29	58*	70*	48*	38*	Mdm2-MdmX conf=78*;Full FLuc ctr=37*
Cc1cc(C)c(CN2CCN(C(=O)Cn3cnc4c(NCc5ccccc5)ncnc43)CC2)c(C)c1	10	80*	9	92*	29	12	84*
